Source: PubChem
This is a sample that favours compounds with a hit; in the whole collection about 19% have one here.
HT1080 IDH1KD tx: toxicity to HT-1080 IDH1 knockdown cells (counter line); HT-1080 IDH1 knockdown viability, ATP luminescence, 48 h; Potency, µM (top dose mostly 46.1 µM), for the others: at the top dose activity, negative = toxicity, hits mostly cytotoxic; AID 686971; hit rate 2% among 360,000;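 further: 0% = DMSO wells and -100% = cell-free medium wells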
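Using the IDH1-knockdown HT-1080 line run in the same batch and compound series as the NT line, viability after 48 h at 37 °C was determined by CellTiter-Glo luminescence and expressed as % activity.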
KB-3-1 cytotox: kills parental KB-3-1 adenocarcinoma cells. Potency, µM (series often up to 46.1 µM), most hits filed as cytotoxic. KB-3-1 viability, CellTiter-Glo ATP luminescence, 72 h. hit rate 1.4% among 400,000. AID 1347075; further: nearly all actives have a fitted effect of over 60% in size
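Using CellTiter-Glo luminescence, growth of non-resistant KB-3-1 adenocarcinoma cells is assessed 72 h after pin-tool compound addition at 37 °C. Normalized responses across the concentration series yield fitted curves.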
TDP1 cell noCPT: qHTS for Inhibitors of human tyrosyl-DNA phosphodiesterase 1 (TDP1): qHTS in cells in absence of CPT; Potency, µM (doses to about 46.2 µM), inactives show at the highest dose activity change, negative = growth inhibition, usual class: inhibitors; hit rate 15% among 420,000; DT40 Tdp1-/- hTDP1 cells, no CPT, ATP luminescence, 48 h; further: nearly all actives have a fitted effect of over 55% in size
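Cells were dispensed at 400 per well, compounds added by pin tool, plates incubated ≥48 hr at 37 °C, then CellTiter-Glo added for 30 min at room temperature before luminescence reading. Line: DT40 Tdp1-/- complemented with hTDP1; camptothecin omitted.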
DT40 TDP1 CPT: DT40-hTDP1 cell growth loss with CPT; hit rate 12% among 420,000; chicken DT40 Tdp1-/-;hTDP1 cells + 20 nM CPT, ATP luminescence, 48 h; Potency, µM (series often up to 46.2 µM), inactives show at the top dose activity change, negative = growth inhibition, hits mostly inhibitors; further: nearly all actives have a fitted effect of over 55% in size
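Cell growth measured by CellTiter-Glo luminescence after a minimum 48 h, 37 C compound exposure with 20 nM CPT in Tdp1-knockout DT40 cells stably expressing hTDP1, seeded 400/well; qHTS titration format.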
HT1080NT lethal: kills 2HG-producing HT-1080-NT fibrosarcoma cells; HT-1080-NT fibrosarcoma viability, CellTiter-Glo ATP luminescence, 48 h; Potency, µM (doses to about 46.1 µM), for inactives: at the top dose activity, negative = less viability, usual class: cytotoxic; hit rate 1.6% among 360,000; AID 686970;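 further: NT is the 2HG producing partner of a matched IDH1 knockdown line; 0% = DMSO-treated cells and -100% = media-only wells without cells; nearly all actives have a fitted effect of over 55% in size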
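A 48-hour cytotoxicity screen used HT-1080-NT cells plated 2 hours before compound delivery. ATP-based CellTiter-Glo luminescence measured viability, normalized to DMSO and no-cell controls.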
KB-V1 cytotox: KB-V1 MDR subline cytotoxicity | KB-V1 MDR cells viability, CellTiter-Glo, 72 h | Potency, µM (highest dose often 46.1 µM), most hits filed as cytotoxic | hit rate 3.4% among 400,000; further: nearly all actives have a fitted effect of over 60% in size
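KB-V1 cells (P-gp-expressing MDR subline of KB-3-1) in phenol-red-free DMEM with 10% FBS were exposed to library compounds over a concentration series for 72 h at 37 degrees C. Viability read by CellTiter-Glo luminescence; concentration-effect curves fitted after normalization.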
* hit, by the source's call; [ ] = remark or other dose. The call rests on the fitted dose curve; in most records, active means well fitted curve in the direction sought with a large enough effect; inconclusive means small, poorly fitted or top-dose-only effect, or another doubt; inactive means no such curve, though single readings can be large; an effect the other way counts as inactive or inconclusive. Unless noted, on the % scale 0 is the no-effect control and ±100 the full control effect; potency means the concentration at half of the fitted maximal effect.

How did Cc1ccc(-n2ncc(C(=O)Nc3ccc4c(c3)OCO4)c2C2CCN(C(=O)OC(C)(C)C)CC2)cc1 do in these assays?
KB-3-1 cytotox: inactive; TDP1 cell noCPT: 20.6µM*; DT40 TDP1 CPT: 20.6µM*; KB-V1 cytotox: inactive

What do the screens show for `Cc1cc(N2CCN(C)CC2)nc2ccc(NC(=S)NCCCN3CCc4ccccc4C3)cc12`?
HT1080 IDH1KD tx: 16.4µM*; KB-3-1 cytotox: inactive; TDP1 cell noCPT: inconclusive; DT40 TDP1 CPT: inconclusive; HT1080NT lethal: 18.4µM*; KB-V1 cytotox: inactive

What do the screens show for `COc1ccc(N(C)S(=O)(=O)c2cccc(C(=O)OCC(=O)N3CC(C)CC(C)C3)c2)cc1` (centres undefined)?
HT1080 IDH1KD tx: 8.8%; KB-3-1 cytotox: inactive; TDP1 cell noCPT: 20.6µM*; DT40 TDP1 CPT: inconclusive; HT1080NT lethal: 7.4%; KB-V1 cytotox: inactive

How did CSc1ccccc1NC(=O)C1(C)CCN1C(=O)Cc1ccccc1Cl (centres undefined) do in these assays?
HT1080 IDH1KD tx: 21.1%; KB-3-1 cytotox: inactive; TDP1 cell noCPT: -16.4%; DT40 TDP1 CPT: -9.4%; HT1080NT lethal: 2.1%; KB-V1 cytotox: inactive

What do the screens show for `Cc1ccc(-c2cc(C(=O)Nc3c(C)n(C)n(-c4ccccc4)c3=O)c3ccccc3n2)cc1`?
HT1080 IDH1KD tx: 11.1%; KB-3-1 cytotox: inactive; TDP1 cell noCPT: inconclusive; DT40 TDP1 CPT: inconclusive; HT1080NT lethal: 1.0%; KB-V1 cytotox: inconclusive

How did CCC[C@H]1COCCS(=O)(=O)N1Cc1ccc(Br)cc1 do in these assays?
KB-3-1 cytotox: inconclusive; TDP1 cell noCPT: 11.2µM*; DT40 TDP1 CPT: inconclusive; KB-V1 cytotox: inconclusive

What do the screens show for `O=C(NC1CCCC1)C(c1ccccc1)N(Cc1cccnc1)C(=O)Cc1cccs1` (centres undefined)?
HT1080 IDH1KD tx: -0.5%; KB-3-1 cytotox: inactive; TDP1 cell noCPT: -2.6%; DT40 TDP1 CPT: 3.5%; HT1080NT lethal: -1.8%; KB-V1 cytotox: inconclusive

How did Cc1ccc(-c2nc(Cn3c(SCc4ccc(F)cc4)nc4cccnc43)c(C)o2)cc1 do in these assays?
TDP1 cell noCPT: 0.82µM*; DT40 TDP1 CPT: 0.731µM*

Results for O=C(NC(=S)Nc1ccccc1N1CCN(C(=O)c2ccccc2)CC1)c1ccccc1F ?
HT1080 IDH1KD tx: inconclusive; KB-3-1 cytotox: inactive; TDP1 cell noCPT: 18.4µM*; DT40 TDP1 CPT: 16.4µM*; HT1080NT lethal: -15.4%; KB-V1 cytotox: inactive

Results for COc1ccc(-c2cc(C(=O)NCCc3ccccc3)c3c(-c4ccc(Cl)cc4)[nH]nc3n2)cc1 ?
KB-3-1 cytotox: inactive; TDP1 cell noCPT: 10.3µM*; DT40 TDP1 CPT: 11.6µM*; KB-V1 cytotox: 23.1µM*

Results for CC1CN(C(=O)c2cc(S(=O)(=O)N(C)c3ccc(F)cc3)ccc2Cl)CC(C)O1 (centres undefined) ?
HT1080 IDH1KD tx: -27.2%; KB-3-1 cytotox: inactive; TDP1 cell noCPT: 1.03µM*; DT40 TDP1 CPT: 2.31µM*; HT1080NT lethal: -9.5%; KB-V1 cytotox: inactive

How did COc1ccc(CNC(=O)C[C@H]2C[C@H](C(=O)N3CCCCC3)[C@@]3(C)c4[nH]c5ccc(Cl)cc5c4CCN3C2=O)cc1OC do in these assays?
HT1080 IDH1KD tx: -16.1%; KB-3-1 cytotox: inactive; TDP1 cell noCPT: 11.6µM*; DT40 TDP1 CPT: 18.4µM*; HT1080NT lethal: -15.0%; KB-V1 cytotox: inactive

How did CCc1ccc(NC(=O)Cn2c(=O)n(CCC(C)C)c(=O)c3cccnc32)cc1 do in these assays?
KB-3-1 cytotox: inactive; TDP1 cell noCPT: inconclusive; DT40 TDP1 CPT: inconclusive; KB-V1 cytotox: inactive

Results for Cn1cc(C(c2ccccn2)c2cn(C)c3ccccc23)c2ccccc21 ?
HT1080 IDH1KD tx: inconclusive; KB-3-1 cytotox: inactive; TDP1 cell noCPT: inconclusive; DT40 TDP1 CPT: inconclusive; HT1080NT lethal: inconclusive; KB-V1 cytotox: inactive

Results for COc1cccc(-c2nc3c(C#N)c[nH]n3c2NC2CCC(C)CC2)c1 (centres undefined) ?
KB-3-1 cytotox: inactive; TDP1 cell noCPT: inconclusive; DT40 TDP1 CPT: inconclusive; KB-V1 cytotox: inactive

How did CCCCN(C(=O)c1cc(=O)[nH]c2ccccc12)c1c(N)n(CCCC)c(=O)[nH]c1=O do in these assays?
HT1080 IDH1KD tx: 12.4%; TDP1 cell noCPT: 2.5%; DT40 TDP1 CPT: -0.6%; HT1080NT lethal: -3.5%

How did CCOc1ccc(CCNC(=O)c2cn(-c3cccc(OC)c3)c(=O)c3ccccc23)cc1 do in these assays?
TDP1 cell noCPT: 20.6µM*; DT40 TDP1 CPT: inconclusive

What do the screens show for `CCC(C)c1ccc(NC(=S)Nc2ccc(OC)c(OC)c2)cc1` (centres undefined)?
HT1080 IDH1KD tx: -3.9%; KB-3-1 cytotox: inactive; TDP1 cell noCPT: inconclusive; DT40 TDP1 CPT: inconclusive; HT1080NT lethal: -1.7%; KB-V1 cytotox: inactive

What do the screens show for `O=C(c1ccc2n[nH]nc2c1)N1CCN(c2ccc(C(F)(F)F)cn2)CC1`?
HT1080 IDH1KD tx: -3.6%; KB-3-1 cytotox: inconclusive; TDP1 cell noCPT: inconclusive; DT40 TDP1 CPT: 16.4µM*; HT1080NT lethal: -7.4%[9.24 µM]; KB-V1 cytotox: inactive

Results for ClCc1cc2ccccc2nc1Cl ?
HT1080 IDH1KD tx: 12.6%; KB-3-1 cytotox: inactive; TDP1 cell noCPT: 8.2µM*; DT40 TDP1 CPT: 10.3µM*; HT1080NT lethal: 11.5%; KB-V1 cytotox: inactive

Results for O=C1C(=O)c2c(C(=O)c3ccccc3)coc2-c2ccccc21 ?
HT1080 IDH1KD tx: inconclusive; KB-3-1 cytotox: inconclusive; TDP1 cell noCPT: 2.06µM*; DT40 TDP1 CPT: 3.26µM*; HT1080NT lethal: -0.4%; KB-V1 cytotox: 20.6µM*

How did CCCCC1=NN(C(=O)c2cccnc2)C(O)(C(F)(F)F)C1 (centres undefined) do in these assays?
HT1080 IDH1KD tx: -2.5%; KB-3-1 cytotox: inactive; TDP1 cell noCPT: 1.03µM*; DT40 TDP1 CPT: 1.46µM*; HT1080NT lethal: -8.5%; KB-V1 cytotox: inactive

How did COc1cc(OC)cc(C(=O)NNC(=O)c2ccccc2Br)c1 do in these assays?
HT1080 IDH1KD tx: 9.1%; KB-3-1 cytotox: inactive; TDP1 cell noCPT: 4.9%; DT40 TDP1 CPT: 10.9%; HT1080NT lethal: 18.6%; KB-V1 cytotox: inactive

Results for O=C(OCC(=O)N1CCC(Cc2ccccc2)CC1)c1ccccc1O ?
HT1080 IDH1KD tx: 10.5%; KB-3-1 cytotox: inactive; TDP1 cell noCPT: 29.1µM*; DT40 TDP1 CPT: inconclusive; HT1080NT lethal: -5.7%; KB-V1 cytotox: inactive
